From PubChem BioAssay
DT40 TDP1 CPT: growth inhibition of DT40 Tdp1-/-;hTDP1 cells with camptothecin (screen for TDP1 inhibitors); Potency, µM (top dose mostly 46.2 µM), for inactives: top-dose activity change, negative = growth inhibition, usual class: inhibitors; AID 686979; 420,000 compounds, 12% hits; chicken DT40 Tdp1-/-;hTDP1 cells + 20 nM CPT, ATP luminescence, 48 h; also: nearly all actives have a fitted effect of over 55% in size
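Chicken DT40 Tdp1-/- cells stably complemented with human TDP1 were seeded at 400 cells/well in medium containing 20 nM camptothecin, exposed to pin-transferred compounds, and grown at 37 °C for at least 48 hr. Viability was read as ATP luminescence.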
DT40 TDP1 no CPT: qHTS for Inhibitors of human tyrosyl-DNA phosphodiesterase 1 (TDP1): qHTS in cells in absence of CPT. DT40 Tdp1-/- hTDP1 cells, no CPT, ATP luminescence, 48 h. Potency, µM (top dose mostly 46.2 µM), for inactives: top-dose activity change, negative = growth inhibition, most hits filed as inhibitors. 420,000 compounds, 15% hits; also: nearly all actives have a fitted effect of over 55% in size
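Chicken DT40 Tdp1-/- cells complemented with human TDP1, screened without camptothecin (DMSO vehicle only), 400 cells/well. Compounds pin-transferred, cells incubated at 37 °C for at least 48 hr. Growth read as ATP-dependent luminescence (CellTiter-Glo, 30 min at RT).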
TDP1 inh: inhibitors of human tyrosyl-DNA phosphodiesterase TDP1; Q9NUW8; recombinant TDP1, AlphaScreen DNA substrate cleavage; Potency, µM (highest dose often 130 µM), for inactives: top-dose activity change, negative = inhibition, actives largely listed as inhibitors; 350,000 compounds, 0.28% hits; also: nearly all actives have a fitted effect of over 40% in size
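Enzyme-compound mixtures sat 15 min at room temperature, followed by a 5 min reaction with 15 nM final substrate and 10 min with AlphaScreen beads. Recombinant human Tdp1 was used at 1 nM final.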
VP16 counter: counter-screen for ROR gamma inhibitors: Gal4-VP16 reporter. Drosophila S2 Gal4-VP16 UAS-luciferase, luminescence, 20 h. Potency, µM (titrated, usually from 53.6 µM), without a hit: at the top dose activity, negative = inhibition, actives largely listed as inhibitors. 310,000 compounds, 3.5% hits;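 also: Gal4-VP16 expression switched on by copper sulfate through the metallothionein promoter; nearly all actives have a fitted effect of over 50% in size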
RORgamma inh: inhibitors of mouse ROR gamma transcriptional activity; P51450; Drosophila S2 Gal4-RORgamma UAS-luciferase reporter, 20 h; Potency, µM (highest dose often 53.6 µM), for the others: at the highest dose activity change, negative = inhibition, actives largely listed as inhibitors; 310,000 compounds, 5.4% hits; AID 2551; also: nearly all actives have a fitted effect of over 60% in size
Target sequence (P51450 whole entry, looked up, the tested form may be a part): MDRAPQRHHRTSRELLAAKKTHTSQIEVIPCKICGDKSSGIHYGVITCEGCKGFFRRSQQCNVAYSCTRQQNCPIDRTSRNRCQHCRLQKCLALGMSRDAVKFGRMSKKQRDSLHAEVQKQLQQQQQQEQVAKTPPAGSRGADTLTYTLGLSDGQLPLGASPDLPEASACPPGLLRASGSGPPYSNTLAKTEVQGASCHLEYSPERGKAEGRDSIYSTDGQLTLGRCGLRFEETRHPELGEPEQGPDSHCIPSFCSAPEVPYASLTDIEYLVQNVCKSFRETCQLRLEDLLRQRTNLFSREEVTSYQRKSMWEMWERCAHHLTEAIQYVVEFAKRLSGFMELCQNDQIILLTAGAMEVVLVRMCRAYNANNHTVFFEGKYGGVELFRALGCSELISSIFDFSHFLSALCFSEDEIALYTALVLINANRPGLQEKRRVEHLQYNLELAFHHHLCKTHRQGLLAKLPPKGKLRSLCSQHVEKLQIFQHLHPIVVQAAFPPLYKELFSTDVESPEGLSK
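Luminescence from a UAS-regulated Photinus luciferase reporter in stably transfected Drosophila Schneider cells is measured; decreased signal marks ROR gamma inhibition. Fusion expression is induced by 700 uM copper sulfate for 20 hr.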
The depositor's hits bear a star; [ ] = another dose, or the depositor's remark. A selection: hits, their analogues and other compounds. The true share with any hit is near 19%. Calls follow the shape of the dose curve; as a rule, active = well fitted curve in the direction sought with a large enough effect; inconclusive = small, poorly fitted or top-dose-only effect, or another doubt; inactive = no such curve, though single readings can be large; an effect the other way counts as inactive or inconclusive. % is scaled to controls: 0 for no effect and ±100 for the full control effect; potency is read from the fitted curve at half-maximal effect.

Screening Cn1nc([N+](=O)[O-])nc1S(C)(=O)=O returned DT40 TDP1 CPT 4.61µM*, DT40 TDP1 no CPT 4.61µM*, TDP1 inh 1.8%, VP16 counter inconclusive and RORgamma inh 5.01µM*.
Screening CCOC(=O)c1cnc(-n2nc(C)cc2C)nc1N(CC)CC returned DT40 TDP1 CPT 23.1µM*, DT40 TDP1 no CPT 16.4µM*, TDP1 inh 4.5%, VP16 counter 4.47µM* and RORgamma inh 1µM*.
Screening COc1cc(C(=O)Nc2cc(C)ccc2OCc2cc(=O)n3cc(C)sc3n2)cc(OC)c1OC returned DT40 TDP1 CPT -12.0%, DT40 TDP1 no CPT -14.7% and TDP1 inh 0.0%.
`O=C(NC1CCCCC1)c1ccc2c(c1)N(Cc1ccccc1F)C(=O)c1ccccc1S2` gave DT40 TDP1 CPT inconclusive, DT40 TDP1 no CPT inconclusive and TDP1 inh 1.9%.
Screening COc1cccc(C(=O)NC(=S)NCc2ccco2)c1 returned DT40 TDP1 CPT 3.9%, DT40 TDP1 no CPT -6.3%, TDP1 inh -5.3%, VP16 counter inconclusive and RORgamma inh 14.1µM*.
Screening O=C(Oc1ccc(NC2=C(Cl)C(=O)c3ccccc3C2=O)cc1)c1ccc([N+](=O)[O-])cc1 returned DT40 TDP1 CPT 8.2µM*, DT40 TDP1 no CPT 7.31µM*, TDP1 inh 2.7%, VP16 counter 4.2% and RORgamma inh inconclusive.
Screening CCOc1ccc(CNC(=O)c2ccco2)cc1 returned DT40 TDP1 CPT 0.3%, DT40 TDP1 no CPT -8.2%, TDP1 inh 5.3%, VP16 counter -5.1%[10 µM] and RORgamma inh 28.9%.
For O=C(Nc1cccc(Cl)c1)c1cc2c(=O)n3ccccc3nc2s1 the results were DT40 TDP1 CPT -8.2%, DT40 TDP1 no CPT 1.4%, TDP1 inh 1.3%, VP16 counter -0.8% and RORgamma inh 4.0%.
Screening Cc1ccc(C(=O)NCC(c2ccco2)N2CCc3ccccc32)cc1C (stereo not drawn) returned DT40 TDP1 CPT 20.6µM* and DT40 TDP1 no CPT 16.4µM*.
`COc1ccc(/C=C/C(=O)c2ccccc2)cc1COc1ccc(F)cc1` gave DT40 TDP1 CPT inconclusive, DT40 TDP1 no CPT 20.6µM*, TDP1 inh -2.0%, VP16 counter -4.1% and RORgamma inh inconclusive.
Screening O=C(Nc1ccccc1)c1cccnc1NCCc1ccccc1 returned DT40 TDP1 CPT inconclusive, DT40 TDP1 no CPT 16.4µM*, VP16 counter -2.5% and RORgamma inh 37.2%.
`COc1ccc(OC)c(/C=C/C(=O)OCC(=O)NCc2ccco2)c1` gave DT40 TDP1 CPT -5.6%, DT40 TDP1 no CPT 3.8% and TDP1 inh 1.6%.
For COc1ccc2c(c1)Cc1sc(NC(C)=O)nc1-2 the results were DT40 TDP1 CPT -13.3%, DT40 TDP1 no CPT 4.2%, TDP1 inh 6.8%, VP16 counter 25.6% and RORgamma inh 8.5%.
Cc1cc(C)nc(Sc2nc(Cl)nc(N(c3ccccc3)c3ccccc3)n2)n1 was read as DT40 TDP1 CPT inconclusive, DT40 TDP1 no CPT inconclusive, TDP1 inh 1.0%, VP16 counter inconclusive and RORgamma inh 11.2µM*.
For O=C(Nc1cccc(S(=O)(=O)N2CCCCC2)c1)c1cc(=O)[nH]c2ccccc12 the results were DT40 TDP1 CPT 23.1µM*, DT40 TDP1 no CPT 18.4µM* and TDP1 inh 6.0%.
For Cc1ccc(NC(=S)N2CCC(C(=O)c3ccc(F)cc3)CC2)cc1C the results were DT40 TDP1 CPT 23.8% and DT40 TDP1 no CPT -21.7%.
`COc1ccccc1CCNC(=O)CCc1c(C)c2cc3c(C)c(C)oc3cc2oc1=O` gave DT40 TDP1 CPT 18.4µM*, DT40 TDP1 no CPT 16.4µM* and TDP1 inh 7.0%.
`COc1cccc(C2C(C(=O)Nc3ccccc3OC)=C(C)Nc3nc(-c4ccco4)nn32)c1` (stereo not drawn) gave DT40 TDP1 CPT inconclusive and DT40 TDP1 no CPT 18.4µM*.
Cc1c(Cl)cccc1NC(=O)Cn1c(=O)n(Cc2ccco2)c(=O)c2oc3ccccc3c21 was read as DT40 TDP1 CPT inconclusive, DT40 TDP1 no CPT inconclusive and TDP1 inh 0.0%.
Screening COc1cnc(-c2cccc(C(F)(F)F)c2)nc1OC returned DT40 TDP1 CPT -29.8%, DT40 TDP1 no CPT -40.4%, TDP1 inh -4.8%, VP16 counter 2.8% and RORgamma inh 1.9%.
`Cc1ccc2cccc(NC(=S)NC(=O)c3ccnn3C)c2n1` gave DT40 TDP1 CPT inconclusive, DT40 TDP1 no CPT inconclusive, TDP1 inh -1.6%[56.1 µM], VP16 counter inconclusive and RORgamma inh inconclusive.
For Cc1nn(CC(=O)Nc2ccc(OC(F)(F)F)cc2)c(=O)c2c(C)n(-c3ccc(Cl)cc3)nc12 the results were DT40 TDP1 CPT inconclusive, DT40 TDP1 no CPT inconclusive and TDP1 inh 0.0%.
Screening COc1ccc(C(=O)CC(c2ccccc2)C2CCCCC2=O)cc1 (stereo not drawn) returned DT40 TDP1 CPT inconclusive, DT40 TDP1 no CPT inconclusive, TDP1 inh -4.7%, VP16 counter 13.8% and RORgamma inh -18.7%.
O=C(NC(=S)Nc1cc(-c2nc3ccccc3[nH]2)ccc1Cl)c1ccc2c(c1)OCO2 was read as DT40 TDP1 CPT 5.17µM*, DT40 TDP1 no CPT 3.66µM*, TDP1 inh 5.3%, VP16 counter -11.2% and RORgamma inh 12.6µM*.
`COc1ccc(N2CCN(C(=O)CSCc3ccc(C)cc3)CC2)cc1` gave DT40 TDP1 CPT 20.6µM*, DT40 TDP1 no CPT 18.4µM* and TDP1 inh 2.6%.
COc1ccc(-c2nc(Cn3c(SCc4ccccc4F)nc4cccnc43)c(C)o2)cc1 was read as DT40 TDP1 CPT inconclusive, DT40 TDP1 no CPT inconclusive and TDP1 inh 8.7%.
For C=C1C=C(C(F)F)n2ncc(C(=O)Nc3cccc(CC)c3)c2N1 the results were DT40 TDP1 CPT -1.0% and DT40 TDP1 no CPT -13.6%.
For COc1ccc(-c2csc3nc(C)nc(N4CCCCC4)c23)cc1OC the results were DT40 TDP1 CPT inconclusive, DT40 TDP1 no CPT 14.6µM*, TDP1 inh 2.5%, VP16 counter 9.9% and RORgamma inh 10µM*.
`CC(C)Oc1cc(F)ccc1-c1cc(C(=O)NCCc2ccncc2)[nH]n1` gave DT40 TDP1 CPT 18.4µM* and DT40 TDP1 no CPT inconclusive.
Screening O=C(NCC(c1ccco1)S(=O)(=O)c1ccc(Cl)cc1)c1ccc(C(F)(F)F)cc1 (stereo not drawn) returned DT40 TDP1 CPT 9.2µM*, DT40 TDP1 no CPT 11.6µM* and TDP1 inh -7.8%.
`COc1ccc(C(CNC(=O)c2cc(S(=O)(=O)N3CCN(c4ccccc4)CC3)ccc2Cl)N(C)C)cc1` (stereo not drawn) gave DT40 TDP1 CPT 20.6µM*, DT40 TDP1 no CPT 18.4µM* and TDP1 inh 2.6%.
`CCOC(=O)C1=C(N2CCCCC2)c2cc3c(n2C1=O)CCCC3` gave DT40 TDP1 CPT inconclusive, DT40 TDP1 no CPT 9.2µM*, TDP1 inh 11.8%, VP16 counter -1.2% and RORgamma inh 11.9%.
